Inconclusive results are not listed. The source made the active and inactive calls. Rule for the calls: active = hit-call score of the fitted dose curve at least 0.9, where 1 is the maximum; inconclusive = response in the unintended direction; inactive = score below 0.9.

Nuclear receptor subfamily 1 group I member 2 (Homo sapiens), sequence (O75469 whole entry, looked up): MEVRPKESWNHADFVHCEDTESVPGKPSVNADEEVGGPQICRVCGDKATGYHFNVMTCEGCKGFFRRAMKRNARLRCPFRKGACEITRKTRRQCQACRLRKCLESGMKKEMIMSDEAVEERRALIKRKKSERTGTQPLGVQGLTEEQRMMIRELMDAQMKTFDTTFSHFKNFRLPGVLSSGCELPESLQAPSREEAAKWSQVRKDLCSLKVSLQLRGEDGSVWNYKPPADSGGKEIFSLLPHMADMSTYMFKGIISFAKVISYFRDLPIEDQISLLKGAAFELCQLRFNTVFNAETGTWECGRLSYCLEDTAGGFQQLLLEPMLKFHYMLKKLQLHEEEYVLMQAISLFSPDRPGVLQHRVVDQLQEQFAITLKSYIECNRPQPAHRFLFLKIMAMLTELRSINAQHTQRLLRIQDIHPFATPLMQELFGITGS

The assay has as its target Nuclear receptor subfamily 1 group I member 2 (Homo sapiens) (UniProt O75469). The experiment in a line: ATG_PXR_TRANS: Attagene TRANS-FACTORIAL HepG2 Assay for human Pregnane X Receptor (PXR) (AID 2283008). The protocol:
ATG_TRANS is a cell-based, multiplexed-readout assay that uses HepG2, a human liver cell line, with measurements taken at 24 hours after chemical dosing in a 24-well plate.ATG_PXR_TRANS is one of 30 assay component(s) measured or calculated from the ATG_TRANS assay. It is designed to make measurements of mRNA induction, a form of inducible reporter, as detected with fluorescence intensity signals by Reverse transcription polymerase chain reaction (RT-PCR) and Capillary electrophoresis technology.Data from the assay component ATG_PXR_TRANS was analyzed into 1 assay endpoint. This assay endpoint, ATG_PXR_TRANS, was analyzed in the positive analysis fitting direction relative to DMSO as the negative control and baseline of activity. Using a type of inducible reporter, measures of mRNA for gain-of-signal activity can be used to understand the reporter gene at the transcription factor-level as they relate to the gene NR1I2. Furthermore, this assay endpoint can be referred to as a primary readout, because this assay has produced multiple assay endpoints where this one serves a reporter gene function. To generalize the intended target to other relatable targets, this assay endpoint is annotated to the nuclear receptor intended target family, where the subfamily is non-steroidal.
Human liver HepG2 cells are transiently transfected with multiple reporter transcription units (MRTUs) in 6-well plates using FuGene 6 reagent (Roche; 3 ml FuGene/1 mg DNA). The MRTU constructs are regulated by a cis-regulating element (promoter). […] A major difference between the CIS and TRANS system is that in CIS activities of endogenous TFs are measured, whereas the TRANS assay evaluates changes in activities of exogenous, chimeric NR-Gal4 proteins. […] At the end of 24 hour incubation, total RNA was isolated using TriZol reagent (Invitrogen). The isolated RNA is then reverse-transcribed using oligo(dT) primer and Mo-MLV reverse transcriptase (Invitrogen) with DNAse I (Ambion) treatment for 30 min. The one-tenth of the produced cDNA was amplified by PCR using Taq DNA polymerase (Invitrogen) and two reporter sequence-specific primers. The PCR products were fluorescently labeled by primer extension with 6-arboxyfluorescein (6-FAM) 5'-labeled reporter sequence-specific primer (2 min at 95 C, 20 s at 68 C and 10 min at 72 C) and these products were digested with 5U of HpaI (New England Biolabs) for 2h at 37 C. The fragments were purified using Qiaquick PCR columns (Qiagen), analyzed on an ABI 3130xL genetic analyzer (Applied Biosystems) with peak positions identified by using a set of X-rhodamine (ROX)-labeled MapMarker1000 molecular weight standards (BioVentures). The raw capillary electrophoresis data was processed using Attagraph software (Attagene).
`CCN(CCN)c1cccc(C)c1`: the compound was called inactive.
Same read-out and setting: next, `O=[N+]([O-])c1ccc(O)cc1C(F)(F)F`: “inactive”; `CCC(=O)O[C@@H]1C[C@H]2CC[C@]1(C)C2(C)C`: “inactive”.
`O=CCc1ccccc1`: the AC50 is 13.1 µM (active).
`CC(C)c1ccccc1O`: the outcome was inactive.
On to `CCCCCCC(CO)CCCC` (stereo not given), for which the compound was called inactive.
As for `CN(C)C(=S)SC(=S)N(C)C`, the compound was called inactive.
On the same count and under the same terms, the same measure for `O=C(O)c1cc(C(=O)O)cc([N+](=O)[O-])c1`: “inactive”.
Consider `CCCCC(CC)COC(=O)c1ccc(O)cc1` (stereo not given), for which the AC50 is 20.7 µM (active).
On the same count and under the same terms, next, `C=C[Si]1(C)O[Si](C)(C=C)O[Si](C)(C=C)O[Si](C)(C=C)O1` (stereo not given): 4.48 µM (active); `Oc1c(Cl)cc(Cl)c(Cl)c1Cc1c(O)c(Cl)cc(Cl)c1Cl`: 5.79 µM (active).
Take `CCCC(=O)c1ccccc1`: the result was inactive.
Consider `CC(C)CC(C)CC(O)CC(C)C` (stereo not given), for which the outcome was inactive.
As for `CC(C)C[C@H](NC(=O)OCC1c2ccccc2-c2ccccc21)C(=O)O`, the AC50 is 12.5 µM (active).
Turning to `COC(C)(C)CCO`, the result was inactive.
The same measure, in the same setting: the same measure for `NCc1ccco1`: “inactive”; for `O=C(O)CCCCCCCCCCCC(=O)O`: “inactive”; for `Cc1ccc(S(=O)(=O)Oc2ccc(N=Nc3ccc(-c4ccc(N=Nc5c(O)ccc6cc(S(=O)(=O)O)cc(S(=O)(=O)O)c56)c(C)c4)cc3C)cc2)cc1`: “inactive”.
With `Clc1cc(Cl)c(-c2c(Cl)c(Cl)cc(Cl)c2Cl)cc1Cl`, the AC50 was 4.6 µM (active).
Regarding `CCCCC1CCC(O)CC1` (stereo not given), the outcome was inactive.
On to `CC/C=C\CC/C=C/CO`, for which the compound was called inactive.
Same read-out and setting: the same measure for `CCOc1ccccc1O`: “inactive”.
Turning to `CC=CC=CCOC(=O)C(C)C`, the compound was called inactive.
For `O=C1OC2(c3ccccc31)c1ccc(O)c(Br)c1Oc1c2ccc(O)c1Br`, the half-maximal activity concentration (AC50) is 57 µM (active).
Consider `OC[C@H]1O[C@@H](Oc2ccc(O)cc2)[C@H](O)[C@@H](O)[C@@H]1O`, for which the result was inactive.
Same read-out and setting: the same measure for `C[N+](C)(C)CCCCCC[N+](C)(C)C`: “inactive”.
For `CCCC1O[C@@H]2C[C@H]3[C@@H]4CCC5=CC(=O)C=C[C@]5(C)[C@H]4[C@@H](O)C[C@]3(C)[C@]2(C(=O)CO)O1` (stereo not given in full), the AC50 is 1.36 µM (active).
Turning to `CC(C)CCCCCCCCCCCCCCC(=O)O`, the result was inactive.
Same read-out and setting: the same measure for `CCCC(C)C(O)CC` (stereo not given): “inactive”.
Turning to `CC1C2CC(CC2C2CCCC(O)C2)C1(C)C` (stereo not given), the AC50 is 14.3 µM (active).
`CCOC(=O)C(C#N)=C(c1ccccc1)c1ccccc1`: the AC50 is 1.24 µM (active).
As to `Nc1ccccc1[N+](=O)[O-]`, the compound was classed as inactive.
As for `CCC(C)c1cc([N+](=O)[O-])cc([N+](=O)[O-])c1OC(=O)OC(C)C` (stereo not given), the AC50 is 1.58 µM (active).
In the case of `CCCCCCCC(=O)OCC(O)CO` (stereo not given), the outcome was inactive.
On to `O=CN1CCOCC1`, for which the compound was classed as inactive.
On the same count and under the same terms, next, `C=CC(=O)OCCC#N`: “inactive”.
Consider `C=C(C)CNCC`, for which the AC50 was 54.6 µM (active).
For the compound `C=CCCC(=O)/C=C/C1C(C)=CCCC1(C)C` (stereo not given), the AC50 was 2.37 µM (active).
As to `CCCCCC(C)=O`, the result was inactive.
Take `CC=Cc1ccc(OCC)c(O)c1`: the AC50 was 53.6 µM (active).

By AC50 is commonly meant the concentration giving half of the maximal activity seen.

Values taken from PubChem BioAssay (EPA / NIEHS).
